PubChem BioAssay AID588335 (The Scripps Research Institute Molecular Screening Center, 2011)
Screen size: about 360,000 compounds; about 4,500 (1.2%) were called active. The sample as a whole holds a higher share of actives than the screen did. Values without a mark were called inactive. No stated cut-off is given here; in the data, active means inhibition above about 30%; inactive means the rest.

experiment: GDH-TPI coupling enzyme inhibitors, primary screen, artefact control for M. tuberculosis FBA inhibitor project, biochemical, absorbance, full deck (AID 588335); conditions: GDH-TPI coupled enzyme counterscreen, NADH absorbance; at 4.8 µM; hits give high values;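 further: 0% = DMSO wells and 100% = wells lacking the enzyme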

Structure (SMILES) | inhibition
COc1cccc(C(=O)Nc2nnc(S(=O)(=O)N3CCCCC3)s2)c1 | 40.7% (active)
COc1ccc(C(=O)CN2C(=O)NC(C)(c3ccc(C)cc3)C2=O)cc1OC (stereo not drawn) | -0.32%
CN(C)CCn1c(=S)[nH]c2ccc(Cl)cc2c1=O | 32.9% (active)
CCOC(=O)c1ccccc1NS(=O)(=O)c1c(C)nc2sccn2c1=O | 15%
O=S(=O)(Nc1ccccc1)c1ccc(NS(=O)(=O)c2cccs2)cc1 | 14.9%
Cc1ccc(/C=N/NC(=O)C(NC(=O)c2ccccc2)c2n[nH]c(=O)c3ccccc23)cc1 (stereo not drawn) | 1.58%
Cn1c(=NC(=O)c2ccco2)sc2cccc(F)c21 | 51% (active)
COc1ccc2ccccc2c1CNCc1ccccn1 | -14.6%
Cc1ccccc1/C=C\c1nc(O)c([N+](=O)[O-])c(=O)[nH]1 | 34.9% (active)
CCOc1ccccc1NC(=O)C1CCCN(S(=O)(=O)c2ccccc2)C1 (stereo not drawn) | 11.6%
CC/C(=N\NC(=O)c1ccccc1Cl)c1ccc(Br)s1 | 16.7%
Cn1c(-c2ccc(C(=O)c3ccccc3)s2)nc2ccccc21 | 38.1% (active)
COC(=O)C(C(=O)Nc1cccc(Cl)c1C)C1CCCC1 (stereo not drawn) | 2.59%
Cc1ccc(Cn2c(NC(=O)c3ccco3)nc3ccccc32)cc1 | 37.1% (active)
CCCN(C(=O)CSc1nnc(N)s1)c1c(N)n(Cc2ccccc2)c(=O)[nH]c1=O | 2.63%
CCOCCCNC(=O)C(NC(=O)c1ccc(=O)[nH]c1)c1ccc(Cl)cc1 (stereo not drawn) | 14.7%
CCc1nnc(NC(=O)c2ccco2)s1 | 15.9%
Cc1ccc(/C=N/NC(=S)Nc2cccc(S(=O)(=O)N(C)C)c2)o1 | 55.8% (active)
CC(C)(C)NC(=O)COC(=O)c1cc(Br)ccc1Cl | -3.49%
CC(=O)N1C(C)c2ccccc2C(C)(C)CC12CCCCC2 (stereo not drawn) | 4.51%
Cc1cc(C)c2c(-c3ccc(F)cc3)c(C#N)c(=O)n(C)c2n1 | 12.6%
CN(Cc1ccccc1)C(=O)COC(=O)/C=C/c1ccc2c(c1)OCO2 | 35% (active)
CCOC(=O)c1sc(NC(=O)C2CSC3(C)CCC(=O)N23)nc1C (stereo not drawn) | 4.14%
COc1ccc(O)c(/C=N/N=C/c2cccc([N+](=O)[O-])c2)c1 | -12.3%

Structure (SMILES) | inhibition
CC(C)=N/N=C1/NC(=O)C(Cc2ccccc2)S1 (stereo not drawn) | 1.52%
CC(C)Cn1cc(-c2cncc3nccn23)cn1 | 4%
O=S(=O)(Cc1nnnn1-c1ccccc1)c1ccccc1 | -3.16%
CCc1nn(CCCC(=O)Nc2ccc(C)cc2C)c(=O)c2cc3occc3n12 | 5.68%
O=C(c1ccco1)N1CCN(Cc2cccc(C(F)(F)F)c2)CC1 | -0.77%
CC(C)CN(CC(C)C)C(=O)CN1c2cccc3cccc(c23)S1(=O)=O | -9.01%
CCc1nnc(NC(=O)/C=C/c2ccc(C)o2)s1 | 40.7% (active)
CCN(CC)CCCNC(=O)c1ccc2c(=O)n(Cc3ccc4c(c3)OCO4)c(=S)[nH]c2c1 | 3.66%
CC(Oc1ccccc1[N+](=O)[O-])C(=O)N/N=C/c1ccoc1 (stereo not drawn) | 5.72%
Cc1nnsc1C(=O)N/N=C/c1cccc(C(F)(F)F)c1 | 5.54%
COc1ccc(N2CCN(C(=O)CNS(=O)(=O)c3ccc(C)c(C)c3)CC2)cc1 | 10.1%
COc1ccc(C(=O)COC(=O)c2nn(C)c(=O)c3ccccc23)c(OC)c1 | -0.9%
COc1ccc(N(CC(=O)N/N=C/c2cccs2)S(=O)(=O)c2ccc(OC)c(OC)c2)cc1 | 7.97%
O=c1[nH]c(/C=C\c2cccc(C(F)(F)F)c2)nc(O)c1[N+](=O)[O-] | 16.2%
CN(CCc1ccccc1)C(=O)c1cccc(NC(=O)Cc2cccc(NC(=O)C3CCCN(C(=O)C4CCC4)C3)c2)c1 (stereo not drawn) | 4.55%
COC(=O)CSc1nnc(NC(=O)CCc2ccccc2)s1 | 3.45%
O=C(Cc1c(F)cccc1Cl)N1CCN(C(=O)c2ccco2)CC1 | -4.08%
O=C(NCCCN1CCCCCC1)c1ccc(N2CCCC2=O)cc1 | 3.81%
O=C(C[C@H]1C[C@H]2c3cc(NS(=O)(=O)c4ccc(F)cc4)ccc3O[C@H]2[C@H](CO)O1)NCc1cc(F)ccc1F | -2.37%
COc1ccc(C2=NS(=O)(=O)N(C)C(C(=O)NC(C)c3ccccc3)=C2)cc1 (stereo not drawn) | 23.1%
COc1ccccc1/C=C1\SC(=O)N(CCC(=O)N(C)C2CCS(=O)(=O)C2)C1=O (stereo not drawn) | 26.5%
Cc1cc(-c2n[nH]c(=S)n2/N=C/C(Br)=C/c2ccccc2)n[nH]1 | 7.17%
C=CCn1c(Cn2nnc3ccccc32)nnc1SCC(=O)N/N=C/c1cc(Br)cc(OC)c1O | 33.8% (active)
COC(=O)N/N=C/c1c[n+]([O-])c2ccccc2[n+]1[O-] | 32.6% (active)

Structure (SMILES) | inhibition
CCN(/N=C/c1ccccc1)c1cc(=O)n(C)c(=O)[nH]1 | 36.7% (active)
CCOC(=O)c1cc(C)nc(S(C)(=O)=O)c1C#N | -4.82%
NC(=S)c1ccc(C(N)=S)o1 | 33.3% (active)
OC(c1ccccc1)c1nc(/C=C/c2ccc(C(F)(F)F)cc2)cs1 (stereo not drawn) | 7.08%
COc1ccc(-c2nonc2NC(=O)c2oc3ccc(F)cc3c2C)cc1OC | -4.27%
COc1ccc(C2=NS(=O)(=O)N(C)C(C(=O)N3CCCCC3)=C2)cc1 | 24.4%
O=C(Nc1nnc(Cc2ccc(Cl)cc2)s1)c1ccncc1 | 16.2%
CC(CO)(CO)NC(=O)c1ccc(=O)[nH]n1 | 8.64%
COc1ccc(Cl)cc1C=CC=Nc1ccc(S(N)(=O)=O)cc1 | 5.17%
Cc1c(C(=O)OC(C)C)sc(NC(=O)c2cccnc2)c1C#N | 20.9%
CC1CCCCC1NC(=O)COC(=O)Cc1ccc(Cl)cc1 (stereo not drawn) | 3.03%
COC(=O)C(c1ccccc1)N1CCCCCC1 (stereo not drawn) | -4.27%
C=CCOc1ccc(/C=N/n2cncn2)cc1OC | 19.5%
COc1cc(/C=N/NC(=O)c2ccc(N3CCCC3=O)cc2)ccc1O | 43.2% (active)
O=C(c1cccs1)C1C(c2ccc(Br)cc2)NC(=S)NC1(O)C(F)(F)F (stereo not drawn) | 12.2%
CN(C)/C=C1/C(=O)Nc2ccccc21 | 36.4% (active)
Cc1nnc(SCc2cccc(Cl)c2)n(N)c1=O | -5.68%
O=C(COC(=O)c1ccc(O)cc1O)c1ccc2c(c1)OCCO2 | -0.63%
CN(C)c1ccc(-c2nnc(-c3cccnc3)o2)cc1 | 30%
COc1ccccc1CN1CCN(C(=O)Cc2ccccc2)CC1 | 6.8%
Cc1occc1C(=O)N/N=C/c1ccc(-c2cccc([N+](=O)[O-])c2)o1 | 34% (active)
Cc1c(NC(=O)C(C)OC(=O)c2c3c(nc4ccccc24)CCC(C)C3)c(=O)n(-c2ccccc2)n1C (stereo not drawn) | 3.38%
Cc1cccc(N2CCN(C(=O)CCS(=O)(=O)c3ccc4c(c3)NC(=O)C(C)S4)CC2)c1C (stereo not drawn) | -2.95%
CC(=O)c1ccc(N2CCN(C(=O)CCNC(=O)Cn3ccc4ccccc4c3=O)CC2)cc1 | 34.2% (active)

Structure (SMILES) | inhibition
O=C(NC(=S)Nc1cc(C(F)(F)F)ccc1N1CCOCC1)c1ccc(-c2cccc(Cl)c2)o1 | -2.21%
CCOC(=O)C1(Cc2ccccc2C)CCCN(C(=O)c2ccc(COC)o2)C1 (stereo not drawn) | 6.53%
CC1(C)CC(N(Cc2ccccc2)C(=O)Cc2ccccc2)CCO1 (stereo not drawn) | -7.26%
Cc1nc(-c2ccccc2)sc1C(=O)/C=C/c1ccccc1 | 31.8% (active)
CC(=O)N1CCOc2ccc(S(=O)(=O)N3CCN(c4cccc(C(F)(F)F)c4)CC3)cc21 | 6.9%
Cc1cc(Cl)ccc1C(=O)C1CCCN(C(=O)c2ccc3c(c2)OCO3)C1 (stereo not drawn) | 4.42%
CCCCOc1ccc(C(=O)N/C(=C/C=C/c2ccccc2)C(=O)N2CCOCC2)cc1 | 20.1%
COc1ccc(Cl)cc1C(=O)NNC(=S)NC(=O)/C=C/c1ccco1 | 5.35%
O=C(NCC(=O)N1CCCCCCC1)c1ccccc1Cl | 9.24%
COCCN(CCOC)S(=O)(=O)c1ccc(/C(O)=C(\C#N)c2nc3ccccc3[nH]2)cc1 | 42.7% (active)
CCCC(CCC(=O)OC)(C(=O)OCC)c1csc(N)n1 (stereo not drawn) | 13%
COC(=O)c1c(-c2ccsc2)oc2ccc(-c3cc(OC)c(OC)c(OC)c3)cc12 | 10.3%
CCn1c(SCC(=O)NCC2CCCO2)nc2ccccc21 (stereo not drawn) | -11%
COc1cccc(C(=O)Nc2ccc3nc4n(c(=O)c3c2)CCCCC4)c1 | 13.4%
CC1(C)CC(=O)C/C(=N\NC(=O)c2cccs2)C1 | 17.8%
O=C(/C=C/c1ccco1)NC(=S)N1CCCCC1 | 10.6%
COc1ccc(CCNC2=CC(=O)CC(C)(C)C2)cc1 | 4.76%
O=C1C2CCCN2C(=O)N1CCCCN1CCN(c2cccc(C(F)(F)F)c2)CC1 (stereo not drawn) | 15.7%
CCN(CC)CC(=O)Nc1nn(-c2ccccc2)nc1C(N)=O | -4.59%
N=c1ccccn1Cc1ccccc1 | -9.4%
O=C(Nc1ccc(OCC(=O)N2CCOCC2)cc1)c1cc(F)c(F)cc1Cl | 6.18%
